Source: PubChem
This is a sample that favours compounds with a hit; in the whole collection about 21% have one here.
AMA1-RON2 inh – qHTS for Inhibitors of AMA1-RON; Towards Development of Antimalarial Drug Lead: Primary Screen | Potency, µM (top dose mostly 58.2 µM), for inactives: at the highest dose activity change, negative = inhibition, hits mostly inhibitors | AlphaScreen AMA1-biotinylated RON2 peptide binding | Plasmodium falciparum AMA1 (3D7) - RON2 peptide interaction | AID 720542, 2013 | 360,000 compounds, 0.2% hits;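 note: potency is the fitted concentration of half-maximal effect; 0% = vehicle wells and -100% = peptide control; nearly all actives have a fitted effect of over 45% in size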
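AMA1 (3D7) with his tag at 25 nM final met compounds first, then biotinylated RON2 peptide at 25 nM; detection used donor plus acceptor beads, 10 µg/mL apiece, read by AlphaScreen after 30 min at room temperature.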
Cycloheximide cs – Cycloheximide Counterscreen for Small Molecule Inhibitors of Shiga Toxin | cell reporter, cycloheximide protein synthesis inhibition counterscreen | max response, % | 300,000 compounds, 12% hits | AID 2314, 2010; in the data active = max response mostly above about 13%, no sharp cut-off; inactive = mostly below about 14%; note: read at 38.3 µM for the half of the compounds with a filed dose; 0% is about no effect
Pf growth 48h – Primary qHTS for delayed death inhibitors of the malarial parasite plastid, 48 hour incubation | P. falciparum luciferase growth in erythrocytes, 48 h | Potency, µM (doses to about 28.7 µM), for inactives: at the highest dose activity change, negative = inhibition, usual class: inhibitors | 310,000 compounds, 5.9% hits | AID 504832, 2011; note: potency is the fitted concentration of half-maximal effect; % is set by controls: 0 for no effect and ±100 for the full control effect
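Erythrocytes infected with P. falciparum carrying an integrated firefly luciferase reporter (2% hematocrit, 0.1% parasitemia final) were exposed to compounds in RPMI 1640 with 0.5% Albumax at 37 C, 5% CO2. Growth inhibition was scored as reduced luminescence.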
Shiga toxin inh – A qHTS for Small Molecule Inhibitors of Shiga Toxin; Vero cells, Shiga toxin protein synthesis inhibition reporter; inhibition, % at 38.7 µM; 290,000 compounds, 9.2% hits; AID 2315, 2010; in the data active = inhibition mostly above about 28%, no sharp cut-off; inactive = mostly below about 43%; note: 0% is about no effect
Pf growth 96h – Primary qHTS for delayed death inhibitors of the malarial parasite plastid, 96 hour incubation | 320,000 compounds, 6.9% hits | P. falciparum luciferase reporter growth, 96 h | Potency, µM (series often up to 28.7 µM), for the others: at the highest dose activity change, negative = inhibition, actives largely listed as inhibitors; note: potency is the fitted concentration of half-maximal effect; % is set by controls: 0 for no effect and ±100 for the full control effect
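Two-generation exposure (96 h) targets delayed-death phenotype. Reporter parasites carrying integrated firefly luciferase, in red cells at 2% hematocrit and 0.05% parasitemia final, kept at 37 C, 5% CO2; luminescence loss indicates inhibition.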
HCV inhibitor – qHTS Assay for Inhibitors of Hepatitis C Virus (HCV); Huh7.5.1 HCVcc-Cre infection, luciferase reporter, 44 h; Potency, µM (titrated, usually from 41.8 µM), for the others: top-dose activity change, negative = inhibition, hits mostly inhibitors; 340,000 compounds, 3.4% hits; AID 651820, 2012; note: potency is the fitted concentration of half-maximal effect; % is set by controls: 0 for no effect and ±100 for the full control effect
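A cell-based infection assay in which seeded cells (1,000 per well) receive test compound after 4 h, are inoculated with HCVcc-Cre at approximately 0.5 moi, and are incubated 44 h before luminescence detection.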
* = called active by the depositor; ? = inconclusive; nt = not tested or not shown; + = active, no number; [ ] = another dose, or the depositor's remark. Unless noted, calls come from the whole dose curve; as a rule, active = well fitted curve in the direction sought with a large enough effect; inconclusive = small, poorly fitted or top-dose-only effect, or another doubt; inactive = no such curve, though single readings can be large; an effect the other way counts as inactive or inconclusive.

SMILES	AMA1-RON2 inh	Cycloheximide cs	Pf growth 48h	Shiga toxin inh	Pf growth 96h	HCV inhibitor
COc1ccc(OC)c(C(c2nnnn2C2CCCC2)N2CCN(c3ccccc3)CC2)c1 (centres undefined)	?	17	?	-3	?	-24%
CC[C@@H](C)[C@H](CN[C@H](CNC)C(C)C)NC[C@@H](C)c1ccc(CC(C)C)cc1	117%	-8	?	-10	?	?
Cc1ccccc1NC(=O)/C=C/c1cccs1	-1%	28*	306%	70*	259%	2%
COc1ccc(OC)c(NC(=O)C(C)Oc2ccc(Br)cc2)c1 (centres undefined)	?	-1	?	-9	?	11µM*
O=C(Nc1ccc(F)c([N+](=O)[O-])c1)c1cccs1	1%	10	0%	3	?	-18%
CC[C@@H](C)[C@@H](CO)NC(=O)[C@H]1O[C@@H](n2cnc3c(N)ncnc32)[C@H](O)[C@@H]1O	-1%	nt	nt	nt	nt	nt
Cc1cccc(N2CSC3=C(C#N)C(c4ccc(C)o4)CC(=O)N3C2)c1 (centres undefined)	nt	11*	36%	26	10µM*	nt
O=C(/C=C/[C@H]1O[C@@H](n2ccc(=O)[nH]c2=O)[C@H](O)[C@@H]1O)N[C@@H](Cc1ccccc1)C(=O)O	16%	nt	nt	nt	nt	nt
COc1cc(Br)cc(CNc2ccc(F)c([N+](=O)[O-])c2)c1O	-10%	13	5%	-1	-10%	?
Cc1ccc(Cl)cc1NC(=S)Nn1cnnc1	43%	-3	0%	-17	2.6µM*	21%
CCOc1ccc(NC(=S)NCc2ccc3c(c2)OCO3)cc1	-11%	9.1*	?	23	?	1%
CCOCCOC(=O)CCSc1n[nH]c(=O)[nH]c1=O	1%	-2	14%	-19	10µM*	6%
COc1cccc(-n2cn[nH]c2=S)c1	33%	6	17%	-13	43%	5%
CSc1ccc(CN2CCN(C(=O)CC(C)C)CC2)cc1	-29%	7	-8%	nt	-7%	11µM*
OCCN=c1cc(-c2ccccc2)oc2ccc(Cl)cc12	-4%	52*	?	190*	?	?
CC(=O)Oc1ccc(N2C(=O)[C@@H]3[C@H](C2=O)[C@H]2c4ccccc4C=NN2[C@@H]3C(C)=O)cc1	-2%	-2	15%	12	18%	3%
Cc1cc(C)nc(SCC(CSc2nc(C)cc(C)n2)C(=O)O)n1	-3%	-2	6%	18	51%	-4%
CCOP(=O)(OCC)C(=Cc1cc(C(C)(C)C)c(O)c(C(C)(C)C)c1)P(=O)(OCC)OCC	nt	-4	nt	-5	nt	nt
CC1CCC(NC(=O)C2CC(=O)N(c3ccc4c(c3)OCCO4)C2)CC1 (centres undefined)	4%	4	4%	22	15%	-21%
Cc1cc(S(=O)(=O)Nc2ccc(C(=O)NCC(c3ccccc3)N(C)C)cc2)ccc1F (centres undefined)	-13%	-1	-15%	-6	10µM*	-8%
CCOc1ccc2nc(NC(=O)CN3CCN(CC)CC3)sc2c1	-4%	12	-2%	17	-24%	-3%
C[C@H](CO)N1C[C@H](C)[C@@H](CN(C)Cc2cccc(F)c2)Oc2cc(-c3cccc(C#N)c3)ccc2S1(=O)=O	-8%	nt	nt	nt	nt	nt
O=C(NC(=O)N1CCCCC1)c1ccccc1	2%	14*	0%	20	1%	6%
CCN(CC)CCNCc1ccc(-c2ccc(Cl)cc2)o1	-8%	-3	?	-35	12µM*	?
Oc1ccc(/C=N/Nc2ncc(Br)cn2)c(O)c1	27%[11.6 µM]	76*	?	115*	?	?
SMILES	AMA1-RON2 inh	Cycloheximide cs	Pf growth 48h	Shiga toxin inh	Pf growth 96h	HCV inhibitor
CC1=CC(C)(C)N(S(=O)(=O)c2ccc(C)cc2)c2ccccc21	-1%	-7	nt	-14	10µM*	-1%
Oc1ccc(-c2cn3c(n2)SCC3)cc1	-10%	13	nt	20	7%	-14%
C=CCN1c2ccccc2[C@]23C[C@@H](C(=O)OC)N(C(=O)CC(C)C)C2=NC(C(=O)OC)=C(C(=O)OC)[C@H]13	?	-3	?	-2	?	7.9µM*
CCOC(=O)N1CCN(C(=O)Cc2c(C(=O)O)n(C)c3ccccc23)CC1	-12%	-2	-4%	-7	-4%	3.5µM*
O=C(Cn1cnc2sc(-c3ccccc3)cc2c1=O)N1CCOCC1	0%	-3	17%	-11	4%	-10%
COc1ccc(N=Nc2ccc(CO)cc2)cc1	?	nt	nt	nt	nt	23%
CC(=O)NC(Cc1c[nH]c2ccccc12)C(=O)OCC(=O)N1CCN(S(=O)(=O)c2ccc(Cl)cc2)CC1 (centres undefined)	-4%	nt	nt	nt	nt	8%
Nc1nonc1C(=O)N/N=C\c1cc2c(cc1Cl)OCO2	-6%	44*	0%	42*	-13%	-19%
CCN1CCN(C2=C(NS(=O)(=O)c3ccc(NC(C)=O)cc3)C(=O)c3ccccc3C2=O)CC1	-14%	22	?	-2	10µM*	?
COc1ccc(-c2nc(N)ncc2-c2ccccc2)c(O)c1	-15%	1	0%	-4	-24%	-15%
COc1ccc(NC(=O)CN(C)C(=O)C2CCCO2)cc1 (centres undefined)	-4%	nt	-11%	nt	-19%	2%
Cc1cc(C(=O)NN)n[nH]1	65%	20*	11%	61*	12%	8%
C=CCOc1c(Br)cc(/C=N/Nc2ccc(C(=O)O)cc2)cc1OCC	3%	79*	-5%	+	32%	-6%
Cc1cc(C)n2nc(C(=O)Nc3ccc(S(=O)(=O)N4CCCCC4)cc3)nc2n1	7%	-2	?	-17	nt	21%
O=C(O)C1CC=CCC1C(=O)N1CCN(c2nc(-c3ccccc3)c3ccccc3n2)CC1 (centres undefined)	7%	-1	?	-5	nt	?
Cc1ccc(OCC(=O)Nc2sc3c(c2C#N)CCC3)cc1C	-12%	-2	3%	16	?	?
CC(=O)c1ccc(Nc2nc(CN)cs2)cc1	94%	nt	nt	nt	nt	nt
CN(C)c1ccc2c(c1[N+](=O)[O-])Cc1ccccc1-2	10µM*	nt	nt	nt	nt	?
O=C(Cn1cc(C(F)(F)F)cc(Cl)c1=O)Nc1cc(Cl)cc(Cl)c1	15%	1	4%	-2	43%[5.75 µM]	2%
Cn1cccc1C1NC(=O)c2c(sc3c2CCC(C(C)(C)C)C3)N1 (centres undefined)	-25%	11*	?	29*	nt	?
OCCCn1c(-c2ccccc2)n[nH]c1=S	-1%	21*	24%	37*	7%	8%
